# The supplement of paper PMC8728848
# About 410 targets per protein were measured; listed, in parts, are those with the strongest signals and a random draw of the rest.
# B1: SfaEH (Escherichia coli), Q1RDG5 (protein)
# chain: LLCRNNQTGQVFNSGDTSFRVNVSPVVQYDKSISVLDLSQLVSCQNEDSTGQNYDYLKILKGSGFSPALDTKTYGRLDFTSRPTGYARQLPLQFDLQVTEAFYQYGVWKPFPAKLYLYPAPGVFGKVINNGDLLATLYVNKFSTKGQEAGERNFTWRFYATNDVYIQTGTCRVSSNNVKVDLPSYPGGPVTVPLTVRCDQTQSVSYTLSGPVTGSGNTVFANTAASGSGGVGIQLSDNVGPVPAGQPRSLGQVGSSPVSLGLKASYALTGQASPTPGAVQSVINVTFSYN
# Key:
# Assay in all cases: glycan array binding signal (z-score within array); higher = stronger binding
# Details in all cases: glycan notation: IUPAC condensed, linker removed
# Fuc(a1-2)Gal = biological target: Fuc(a1-2)Gal
# In short: (§1)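 The Consortium for Functional Glycomics database supplied 3228 glycan arrays, of which those lacking an available protein sequence were dropped. The binding signal, a within-array Z-score, was averaged across arrays of the same protein sequence and across linkers. Negative scores can be read as non-binding.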
# [1] = biological target: Fuc(a1-2)Gal(b1-3)GalNAc(b1-4)[Neu5Ac(a2-3)]Gal(b1-4)Glc
# In short: as §1
# [2] = biological target: Fuc(a1-2)Gal(b1-3)[Fuc(a1-4)]GlcNAc(b1-2)Man(a1-3)[Fuc(a1-2)Gal(b1-3)[Fuc(a1-4)]GlcNAc(b1-2)Man(a1-6)]Man(b1-4)GlcNAc(b1-4)[Fuc(a1-6)]GlcNAc(b1-4)[Fuc(a1-6)]GlcNAc
# In short: as §1
# [3] = biological target: Fuc(a1-2)Gal(b1-4)GlcNAc(b1-2)Man(a1-3)[Fuc(a1-2)Gal(b1-4)GlcNAc(b1-2)Man(a1-6)]Man(b1-4)GlcNAc(b1-4)[Fuc(a1-6)]GlcNAc
# In short: as §1
# [4] = biological target: Fuc(a1-2)Gal(b1-4)[Fuc(a1-3)]GlcNAc(b1-3)Gal(b1-4)[Fuc(a1-3)]GlcNAc(b1-3)Gal(b1-4)[Fuc(a1-3)]GlcNAc
# In short: as §1
# [5] = biological target: Fuc(a1-2)[Gal(a1-3)]Gal(b1-4)GlcNAc(b1-2)Man(a1-3)[Fuc(a1-2)[Gal(a1-3)]Gal(b1-4)GlcNAc(b1-2)Man(a1-6)]Man(b1-4)GlcNAc(b1-4)GlcNAc
# In short: as §1
# [6] = biological target: Fuc(a1-2)[Gal(a1-4)]Gal(b1-4)GlcNAc
# In short: as §1
# [7] = biological target: Fuc(a1-3)[Gal(b1-4)]GlcNAc
# In short: as §1
# [8] = biological target: Gal(b1-3)GalNAc(a1-3)[Fuc(a1-2)]Gal(b1-4)Glc
# In short: as §1
# [9] = biological target: Gal(b1-3)GlcNAc(a1-3)Gal(b1-4)GlcNAc
# In short: as §1
# [10] = biological target: Gal(b1-3)GlcNAc(b1-3)Gal(b1-4)GlcNAc(b1-3)Gal(b1-4)GlcNAc(b1-2)[Gal(b1-3)GlcNAc(b1-3)Gal(b1-4)GlcNAc(b1-3)Gal(b1-4)GlcNAc(b1-6)]Man(a1-6)[Gal(b1-3)GlcNAc(b1-3)Gal(b1-4)GlcNAc(b1-3)Gal(b1-4)GlcNAc(b1-2)Man(a1-3)]Man(b1-4)GlcNAc(b1-4)[Fuc(a1-6)]GlcNAc
# In short: as §1
# [11] = biological target: Gal(b1-3)[Fuc(a1-4)]GlcNAc(b1-3)Gal(b1-3)[Fuc(a1-4)]GlcNAc
# In short: as §1
# [12] = biological target: Gal(b1-3)[Neu5Ac(a2-6)]GlcNAc(b1-4)Gal(b1-4)Glc
# In short: as §1
# [13] = biological target: Gal(b1-4)GlcNAc(b1-2)[Gal(b1-4)GlcNAc(b1-4)]Man(a1-3)[GlcNAc(b1-4)][Gal(b1-4)GlcNAc(b1-2)[Gal(b1-4)GlcNAc(b1-6)]Man(a1-6)]Man(b1-4)GlcNAc(b1-4)GlcNAc
# In short: as §1
# [14] = biological target: Gal(b1-4)GlcNAc(b1-3)Gal(b1-3)GlcNAc
# In short: as §1
# [15] = biological target: Gal(b1-4)GlcNAc(b1-3)Gal(b1-4)GlcNAc(b1-3)Gal(b1-4)GlcNAc
# In short: as §1
# [16] = biological target: Gal(b1-4)GlcNAc(b1-3)Gal(b1-4)GlcNAc(b1-3)Gal(b1-4)GlcNAc(b1-3)Gal(b1-4)GlcNAc(b1-2)Man(a1-3)[Gal(b1-4)GlcNAc(b1-3)Gal(b1-4)GlcNAc(b1-3)Gal(b1-4)GlcNAc(b1-3)Gal(b1-4)GlcNAc(b1-2)Man(a1-6)]Man(b1-4)GlcNAc(b1-4)[Fuc(a1-6)]GlcNAc
# In short: as §1
# [17] = biological target: Gal(b1-4)GlcNAc(b1-3)Gal(b1-4)GlcNAc(b1-3)Gal(b1-4)GlcNAc(b1-3)Gal(b1-4)GlcNAc(b1-2)[Gal(b1-4)GlcNAc(b1-3)Gal(b1-4)GlcNAc(b1-3)Gal(b1-4)GlcNAc(b1-3)Gal(b1-4)GlcNAc(b1-6)]Man(a1-6)[Gal(b1-4)GlcNAc(b1-3)Gal(b1-4)GlcNAc(b1-3)Gal(b1-4)GlcNAc(b1-3)Gal(b1-4)GlcNAc(b1-2)Man(a1-3)]Man(b1-4)GlcNAc(b1-4)[Fuc(a1-6)]GlcNAc
# In short: as §1
# [18] = biological target: Gal(b1-4)GlcNAc(b1-3)Gal(b1-4)GlcNAc(b1-3)Gal(b1-4)GlcNAc(b1-3)Gal(b1-4)GlcNAc(b1-3)Gal(b1-4)GlcNAc(b1-2)Man(a1-3)[Gal(b1-4)GlcNAc(b1-3)Gal(b1-4)GlcNAc(b1-3)Gal(b1-4)GlcNAc(b1-3)Gal(b1-4)GlcNAc(b1-3)Gal(b1-4)GlcNAc(b1-2)Man(a1-6)]Man(b1-4)GlcNAc(b1-4)GlcNAc
# In short: as §1
# [19] = biological target: Gal(b1-4)GlcNAc(b1-3)Gal(b1-4)GlcNAc(b1-6)[Gal(b1-3)]GalNAc
# In short: as §1
# [20] = biological target: Gal(b1-4)GlcNAc(b1-3)[Gal(b1-4)GlcNAc(b1-6)]Gal(b1-4)GlcNAc
# In short: as §1
# Gal3S6S(b1-4)GlcNAc = biological target: Gal3S6S(b1-4)GlcNAc
# In short: as §1
# Gal6S(b1-3)GlcNAc6S = biological target: Gal6S(b1-3)GlcNAc6S
# In short: as §1
# Gal6S(b1-4)Glc = biological target: Gal6S(b1-4)Glc
# In short: as §1
# GalNAc(b1-4)GlcNAc = biological target: GalNAc(b1-4)GlcNAc
# In short: as §1
# GalNAc3S(b1-4)GlcNAc = biological target: GalNAc3S(b1-4)GlcNAc
# In short: as §1
# GalNAc3S(b1-4)GlcNAc3S = biological target: GalNAc3S(b1-4)GlcNAc3S
# In short: as §1
# [21] = biological target: GalNAc3S(b1-4)[Fuc(a1-3)]GlcNAc
# In short: as §1
binder,measurement,setting,value
B1,glycan array binding signal (z-score),Fuc(a1-2)Gal,-0.532
same,glycan array binding signal (z-score),[1],-0.413
same,glycan array binding signal (z-score),[2],1.21
same,glycan array binding signal (z-score),[3],-0.238
same,glycan array binding signal (z-score),[4],1.77
same,glycan array binding signal (z-score),[5],-0.531
same,glycan array binding signal (z-score),[6],0.037
same,glycan array binding signal (z-score),[7],-0.018
same,glycan array binding signal (z-score),[8],-0.503
same,glycan array binding signal (z-score),[9],-0.23
same,glycan array binding signal (z-score),[10],3.4
same,glycan array binding signal (z-score),[11],0.274
same,glycan array binding signal (z-score),[12],-0.638
same,glycan array binding signal (z-score),[13],1.56
same,glycan array binding signal (z-score),[14],0.732
same,glycan array binding signal (z-score),[15],0.382
same,glycan array binding signal (z-score),[16],-0.08
same,glycan array binding signal (z-score),[17],3.01
same,glycan array binding signal (z-score),[18],2.05
same,glycan array binding signal (z-score),[19],-0.15
same,glycan array binding signal (z-score),[20],0.131
same,glycan array binding signal (z-score),Gal3S6S(b1-4)GlcNAc,2.12
same,glycan array binding signal (z-score),Gal6S(b1-3)GlcNAc6S,-0.513
same,glycan array binding signal (z-score),Gal6S(b1-4)Glc,-0.148
same,glycan array binding signal (z-score),GalNAc(b1-4)GlcNAc,-0.125
same,glycan array binding signal (z-score),GalNAc3S(b1-4)GlcNAc,-0.199
same,glycan array binding signal (z-score),GalNAc3S(b1-4)GlcNAc3S,0.153
same,glycan array binding signal (z-score),[21],2.28
